This excerpt belongs to a sample that is enriched for hits.
Pf Dd2 inh: qHTS Primary assay for Inhibitors of Plasmodium falciparum Dd2 growth in vitro | Potency, µM (titrated, usually from 28.9 µM), for the others: at the top dose activity, negative = inhibition, actives largely listed as inhibitors | P. falciparum Dd2 growth, SYBR Green, 72 h | 120,000 compounds, 4.3% hits; active = well fitted inhibition curve with a large enough effect;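 also: plate controls were DMSO vehicle for no effect and reference drug for full effect; nearly all actives have a fitted effect of over 65% in size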
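Infected erythrocytes (Dd2, 0.3% parasitemia, 2.5% hematocrit final) are added to compound in RPMI-1640/Albumax II medium, grown 72 h at 37C in low oxygen, then lysed with saponin/Triton-X containing SYBR Green and read by fluorescence.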
Starred values were filed as active, the others as inactive; i = inactive; ! = not confirmed by another sample; [ ] = dose if it differs, or a comment. Potency is read from the fitted curve at half-maximal effect.

SMILES | Pf Dd2 inh
Cc1nc2c(C(=O)NCCc3ccc(Cl)cc3)cnn2c(C)c1Cc1ccc(F)cc1 | -17%
COc1ccccc1CN1CC[C@@H]2OCC(=O)N(Cc3c[nH]c4ccccc34)[C@H]2CC1 | 4.5µM*
Cc1ccc(-n2ncc(C(=O)NCc3ccccn3)c2C2CCN(C(=O)OC(C)(C)C)CC2)c(C)c1 | i
N#Cc1cccc(C(=O)N2CCCCCCNC(=O)[C@@H]3CCCC[C@@H]32)c1 | 23%
O=S(=O)(Nc1nc2n(n1)C(c1ccc(F)cc1)C=C(c1ccccc1)N2)c1ccccc1 (stereo not drawn) | 0%
CN1CC(=O)N(C2CCCC2)Cc2c(NCC3CC3)ncnc21 | 8%
Cc1cccc(C)c1NC(=O)CN1C(=O)NC2(CCCCC2)C1=O | 18%
CCC1c2nccn2CCCN1C(=O)c1ccc2c(c1)OCO2 (stereo not drawn) | -20%
CNC(=O)[C@@H]1CN(S(=O)(=O)c2cccs2)C[C@H]1c1nc(C)no1 | 11%
NC(=O)NCCN1CCCC(N2CCN(c3cccc(C(F)(F)F)c3)CC2)C1 (stereo not drawn) | -10%
COc1ccc(C(=O)N2CCC3(CC2)NC(=O)N(c2ccccc2Cl)N3)cc1 | -2%
O=C(NCc1ccc(C(F)(F)F)cc1)C1CN(c2ccc(Cl)cc2)C(=O)N1 (stereo not drawn) | -7%
O=c1c2c(CO)c(-c3ccccc3)nn2ccn1Cc1ccccc1 | -8%
COc1ccc(-c2nc(-c3c(C)noc3C)cc3cc(C(C)C)oc23)cn1 | 8.9µM*
CCOc1cccc2sc(NC(=O)c3ccc(S(=O)(=O)N4CCCCC4C)cc3)nc12 (stereo not drawn) | -7%
c1ccc(CN2CCc3c(sc4ncnc(N5CCOCC5)c34)C2)cc1 | 7.9µM*
O=S(=O)(Cc1ccccc1)N1CCC2(CC1)CC(OCC1CC1)CCO2 (stereo not drawn) | 12%
C[C@@H]1CN(C(=O)CCN2CCCCCC2=O)C[C@]1(C)O | -1%
CN(C)C(=O)N1CCCC(c2nnc3n2CCNC3)C1 (stereo not drawn) | -2%
COCc1nc(C2CC(Nc3ccnc4cc(Cl)ccc34)C2)cc(=O)[nH]1 (stereo not drawn) | 2.5µM*
CN(C(=O)Cc1ccsc1)C1CCc2nn(C)c(=O)n2CC1 (stereo not drawn) | 24%
O=C(CN1CC2CC(C1)[C@H]1CCCC(=O)N1C2)NCC1CCCCC1 (stereo partly drawn) | -21%
Cc1ccc(NC(=O)N2CCCC(Cn3cnc4cccnc43)C2)cc1F (stereo not drawn) | -25%
Cc1ncc(CO)c(CN2CCCC23Cc2ccccc2CNC3=O)c1O (stereo not drawn) | 0%
COc1ccc(Cl)cc1C(=O)NCc1nnc2ccc(-c3ccccc3)nn12 | -15%
SMILES | Pf Dd2 inh
COc1ccc(C(=O)Nc2nc3n(n2)C(c2ccc(F)cc2)C=C(c2ccc(Cl)cc2)N3)cc1 (stereo not drawn) | 5µM*
Cc1nc(CC2CCN(C(=O)C3CCCC3)CC2)n[nH]1 | 6%
Cc1cn2nc(C(=O)NCc3cc(F)cc(F)c3)cc2c(=O)[nH]1 | 10%
Cc1noc(C)c1-c1cc(-c2ccc(CN(C)C)cc2)cn2cncc12 | 2.8µM*
COc1ccc(-n2nc(C3CCN(Cc4cccn4C)CC3)[nH]c2=O)cc1 | 13µM*
CN1CCN(c2ccc3ncn(-c4cccnc4)c(=O)c3n2)CC1 | 17%[44.1 µM]
COc1ccc(Nc2nnc(-c3ccc(C)c(S(=O)(=O)N4CCN(C)CC4)c3)c3ccccc23)cc1 | 8.9µM*
O=C(C1CCOCC1)N1CCC(c2noc(COc3ccc(F)cc3)n2)C1 (stereo not drawn) | -20%
CC(=O)N[C@@H]1CCNC[C@@H]1c1nc(-c2ccccc2)no1 | i
CCCN1CCC2(Cc3ccccc3CN(C(C)=O)C2)C1 (stereo not drawn) | -3%
O=C(CN1C(=O)CNC1=O)N1CCCC(Nc2ccc3c(c2)OCO3)C1 (stereo not drawn) | -2%
CCc1ccc(S(=O)(=O)c2nnn3c2nc(N2CCC(C)CC2)c2cc(Cl)ccc23)cc1 | i
C[C@H](C(=O)N1Cc2ccccc2CC2(CCN(Cc3ccncc3)C2)C1)c1ccccc1 (stereo partly drawn) | 10µM*
Cc1cccc(NC(=O)CSc2nc3ccc(NC(=O)CCc4ccccc4)cc3s2)c1 | 11%
Fc1ccccc1-c1noc(-c2nc(-c3ccc4c(c3)OCO4)no2)n1 | -2%
COc1ccc(NC(=O)c2sc3nc(C)c(C(=O)Nc4ccc(Cl)cc4)c(-c4ccc(Br)cc4)c3c2N)cc1 | -3%
CC(C)N1C(=O)C2(CCCC2)C1C(=O)N1CCCC1 (stereo not drawn) | -10%
Fc1ccc(C2=CC(c3ccc(F)cc3)n3c(nc4ccccc43)N2)cc1 (stereo not drawn) | 67%
O=C(C1CCCC1)N1CCC2(CC1)CC(Cc1ccccc1)=NO2 | 21%
Cn1ncc(N2CCC(CNC(=O)c3cn(CCN)nn3)C2)cc1=O (stereo not drawn) | 9%
O=[S+]1([O-])NCC2(CCN(Cc3cccnc3)CC2)Oc2ncccc21 | 6%
COc1cc(NC(=O)N2C[C@@H](F)C[C@H]2C(=O)N2CCc3ccccc3C2)cc(OC)c1 | -13%
Cn1nccc1-c1ccc2ncn(Cc3ccccn3)c(=O)c2n1 | 0%[44.1 µM]
COc1cccc(CNC(=O)[C@@H]2C[C@@H](O)CN2C2CCN(C(=O)CC3CCCC3)CC2)c1 | i
Cc1cc(C(=O)N2CCCC(c3[nH]ccc3C(N)=O)C2)c(C)n1Cc1ccco1 (stereo not drawn) | i
SMILES | Pf Dd2 inh
CCNC(=O)N1C[C@@H](Oc2ccccc2)C[C@@H]1C(=O)N1CCOCC1 | -1%
COc1cccc(CNC(=O)[C@@H]2C[C@@H](O)CN2C2CCN(C(=O)c3ccncc3)CC2)c1 | -19%
COC(=O)c1cccc(C(=O)NC2CCCN(CCCc3ccccc3)C2)c1 (stereo not drawn) | 8.9µM*
O=C(CCS(=O)(=O)c1cc(Br)cc2c1N(C(=O)C1CC1)CC2)N1CCN(c2cccc(C(F)(F)F)c2)CC1 | 10µM*
O=[S+]([O-])(Nc1cccnc1)c1ccc2c(c1)OCCN(Cc1ccccc1F)C2 | -18%[44.1 µM]
CCCCCn1c(=O)[nH]c2cc(C(=O)N3CCN(c4ccccc4)CC3)ccc2c1=O | 9%
CC(C)(C)CNCC1(O)CCCN(Cc2cccc(F)c2F)C1=O (stereo not drawn) | 4.5µM*
CC1=C[C@@H](CNC(=O)CC2(CC(=O)O)CCCC2)[C@H](C(C)C)C[C@H]1Cc1nc2ccc(F)cc2[nH]1 | i
CC(C)NC(=O)N1CCC(c2nnc3n2CCNC3)CC1 | 0%
Cc1cccc(C)c1NC(=O)CSc1nc(-c2ccccc2)nc2c1Cc1c(CO)cnc(C)c1O2 | 12%
COc1ccc(CC(=O)N[C@H]2[C@H](O)[C@H](O)C[C@@H]2c2ccc(C(F)(F)F)cc2)cc1 | -15%[44.1 µM]
CC1=C(C(N)=O)C(c2ccc(C(C)C)cc2)n2nc(SCc3ccccc3F)nc2N1 (stereo not drawn) | 7%
O=C(c1ccccc1Cl)N1CCCC(c2nn(-c3cccc(Cl)c3)c(=O)[nH]2)C1 (stereo not drawn) | i
CN(CC1CCOCC1)C(=O)Nc1cc(F)ccc1F | -24%
CCn1ccc(C(=O)N2CCC(Cc3ccc(C(=O)N4CCOCC4)cc3)CC2)n1 | 12%
CN1CCC2(CCC1=O)CN(CC(=O)NCc1ccccn1)CCN2C (stereo not drawn) | -8%
COc1ccc(C(=O)NCCc2ncc(C)n2Cc2ccc(F)cc2)cn1 | -11%
COc1ccccc1-c1nc2cnccn2c1NCCC(=O)Nc1cc(F)ccc1F | i
OC1CCN(c2cc(C3CC(Nc4ncnc5sccc45)C3)ncn2)C1 (stereo not drawn) | -20%

Screening results deposited in PubChem by National Center for Advancing Translational Sciences (NCATS).
